Several values for one entry are separate records, joined by “and”; a condition that tells them apart may be missing. Equal entries are not always repeated. Results filed as inconclusive are left out. Entries that show only a call come without a potency. Activity calls are given as the source filed them. Calls follow the shape of the dose curve; as a rule, active = well fitted cell-killing curve with a large enough effect in the repeat runs; inconclusive = weak or mixed curves; inactive = flat fitted curve, though single readings scatter.
Assay: qHTS assay to identify small molecule antagonists of the estrogen receptor beta (ER-beta) signaling pathway - cell viability counter screen (AID 1259382); also: nearly all actives have a fitted effect of over 55% in size
Conditions: ER-beta-UAS-bla HEK293T viability, CellTiter-Glo luminescence, 16 h; series mostly up to 92.4 µM
Description: U.S. Tox21 Program National Center for Advancing Translational Sciences [NCATS] NIH Chemical Genomics Center [NCGC] U.S. Environmental Protection Agency [EPA] National Institutes of Environmental Health Sciences [NIEHS] National Toxicology Program [NTP] U.S. Food and Drug Administration [FDA] Tox21 Assay Overview: Estrogen receptor (ER), a nuclear hormone receptor, plays an important role in development, metabolic homeostasis and reproduction. Two subtypes of ER, ER-alpha and ER-beta, have similar expression patterns with some uniqueness in both types. Endocrine disrupting chemicals (EDCs) and their interactions with steroid hormone receptors like ER causes disruption of normal endocrine function. To identify the compounds that inhibit ER signaling, an ER-beta-UAS-bla GripTite cell line (Life Technologies, Madison, WI, USA) containing a beta-lactamase reporter gene under the control of an UAS response element was used to screen Tox21 10K compound library. The cytotoxicity of the Tox21 compound library against the ER-beta-bla cell line was tested in parallel by measuring the cell viability using CellTiter-Glo assay in the same wells.
Tox21 Assay Protocol Summary: ER-beta-UAS-bla HEK293T cells were dispensed at 2,000 cells/4 uL of assay medium containing 2% charcoal stripped FBS per well into black wall/clear-bottom 1536-well plates using a Multidrop Combi (ThermoFisher Scientific, Waltham, MA) dispenser. After the assay plates were incubated at a 37C and 5% CO2 for 6 hr, 23 nL of compounds dissolved in DMSO, positive controls or DMSO only was transferred to the assay plate by a Pintool station (Kalypsys, San Diego, CA), followed by addition of 1 uL (1nM as final concentration) of 17-beta-estradiol (E2) in assay medium using a Flying Reagent Dispenser (FRD, Aurora Discovery, San Diego, CA). The plates were incubated at 37C and 5% CO2 for 16 hr. Then 1 uL of LiveBLAzer B/G FRET substrate was added using a Flying Reagent Dispenser, the plates were incubated at room temperature for 2 hours, and fluorescence intensity was measured by an Envision plate reader (PerkinElmer, Shelton, CT). For cell viability readout that measures cytotoxicity, 4 uL/well of CellTiter-Glo reagent was added into the assay plates using a FRD. After 30 min incubation at room temperature, the luminescence intensity in the plates was measured using a ViewLux (PerkinElmer) plate reader.
Potency is read from the fitted curve at half-maximal effect.

| Compound | Potency |
| --- | --- |
| CC(=O)[O-].CC(=O)[O-].O.O.[Cd+2] | 53.7 µM (active) |
| CC(C)OS(C)(=O)=O | inactive |
| CC(=[OH+])/C=C(/C)[O-].CC(=[OH+])/C=C(\C)[O-].CC(=[OH+])/C=C(\C)[O-].[Al] | inactive |
| ClC(Cl)=C(Cl)Cl | inactive |
| CCN(CC)c1c([N+](=O)[O-])cc(C(F)(F)F)c(N)c1[N+](=O)[O-] | inactive |
| N#CCCSCCC#N | inactive |
| CN(CCCC(=O)c1cccnc1)N=O | inactive |
| N#C/C=C/c1ccccc1 | inactive |
| Clc1ccc(C(c2ccccc2Cl)C(Cl)(Cl)Cl)cc1 (stereo not given) | inactive |
| CCCCCCCCCCCCCCC(Br)C(=O)O (stereo not given) | inactive |
| C[C@]12Cc3nonc3C[C@@H]1CC[C@@H]1[C@@H]2CC[C@@]2(C)[C@H]1CC[C@]2(C)O | 29.8 µM (active) |
| OC(c1ccc(Cl)cc1)(c1ccc(Cl)cc1)C(Cl)(Cl)Cl | inactive |
| C[C@H]1O[C@@H](O[C@H]2[C@@H](O)C[C@H](O[C@H]3[C@@H](O)C[C@H](O[C@H]4CC[C@@]5(C)[C@H](CC[C@@H]6[C@@H]5CC[C@]5(C)[C@@H](C7=CC(=O)OC7)CC[C@]65O)C4)O[C@@H]3C)O[C@@H]2C)C[C@H](O)[C@@H]1O | 30.8 nM (active) and 42.2 nM (active) |
| CN(C)S(=O)(=O)N(SC(F)(Cl)Cl)c1ccccc1 | 54.5 µM (active) |
| ClC1=C(Cl)C2(Cl)C3C(Cl)C(Cl)CC3C1(Cl)C2(Cl)Cl (stereo not given) | inactive |
| CC(Cl)CN(C)C (stereo not given) | inactive |
| Cc1cc(C(C)(C)c2cc(C)c(O)c(C)c2)cc(C)c1O | 26.4 µM (active) |
| COc1ccc(OC)c(CC(C)N)c1 (stereo not given) | inactive |
| CCN | inactive |
| CCOC(=O)OC1=C(c2cc(C)ccc2C)C(=O)NC12CCC(OC)CC2 (stereo not given) | inactive |

| Compound | Potency |
| --- | --- |
| COc1ccc(OC)c(C=O)c1 | inactive |
| Clc1ccc(-c2ccc(Cl)c(Cl)c2Cl)c(Cl)c1Cl | inactive |
| CCOP(=S)(OCC)SCS(=O)(=O)C(C)(C)C | inactive |
| c1ccc2cc3c(cc2c1)-c1cccc2cccc-3c12 | inactive |
| Oc1ccc(C(=C(Cl)Cl)c2ccc(O)cc2)cc1 | 68.5 µM (active) |
| CCc1cc(C)cc(CC)c1-c1c(OC(=O)C(C)(C)C)n2n(c1=O)CCOCC2 | inactive |
| CCC(C)c1cc([N+](=O)[O-])cc([N+](=O)[O-])c1OC(=O)C=C(C)C (stereo not given) | inactive |
| Oc1ccc(C2(c3ccc(O)cc3)c3ccccc3-c3ccccc32)cc1 | 61.1 µM (active) |
| Cc1cc(Cl)ccc1O[C@H](C)C(=O)O | inactive |
| CCOc1cc(C(C)(C)C)ccc1C1COC(c2c(F)cccc2F)=N1 (stereo not given) | 29.5 µM (active) |
| Clc1ccc(COC(Cn2ccnc2)c2ccc(Cl)cc2Cl)cc1 (stereo not given) | 50.8 µM (active) and 27.2 µM (active) and 26.6 µM (active) |
| N#Cc1c(-c2ccc(Cl)cc2)[nH]c(C(F)(F)F)c1Br | 38.6 µM (active) |
| FC(F)(F)c1cccc(C2=CCN(CCc3ccc4ccccc4c3)CC2)c1 | inactive |
| O=S(=O)(c1ccc(Cl)cc1)c1ccc(Cl)cc1 | inactive |
| C[C@@H]1O[C@@H](O[C@H]2C[C@@H](O)[C@]3(CO)[C@H]4[C@H](O)C[C@]5(C)[C@@H](C6=CC(=O)OC6)CC[C@]5(O)[C@@H]4CC[C@]3(O)C2)[C@H](O)[C@H](O)[C@H]1O | 46.1 nM (active) and 75 nM (active) |
| ClC(Cl)=C(c1ccc(Cl)cc1)c1ccc(Cl)cc1 | inactive |
| CN(C)CCc1c[nH]c2cccc(O)c12 | inactive |
| COC(=O)N(C(=O)N1CO[C@@]2(C(=O)OC)Cc3cc(Cl)ccc3C2=N1)c1ccc(OC(F)(F)F)cc1 | inactive |
| O=[N+]([O-])c1cc(Cl)ccc1Cl | inactive |
| COP(=S)(OC)Oc1cc(Cl)c(Br)cc1Cl | inactive |
